The list is not random: actives were taken first. Their share in the collection is about 6%.
D1 potentiator: enhances dopamine response at the human D1 receptor. HEK293 TREx D1 cells, calcium flux, dopamine EC20 potentiation. P21728. potentiation, % at 10 µM. actives 0.036% (n = 360,000). AID 504651; in the data active means potentiation above about 30%; further: 0% is about no effect
D1 agonist: activates the human D1 dopamine receptor | actives 1% (n = 360,000) | activation, % at 2 µM | HEK293 T-REx D1 cells, calcium flux, agonist mode | AID 504660 | P21728; in the data active means activation above about 30%; further: 0% is about no effect
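Tetracycline-induced HEK293 TREx D1 cells, force-coupled to calcium signalling, were dye-loaded with a no-wash calcium kit. Compound was pin-added after a 10 s baseline. Fluorescence was read kinetically at 1 cycle/s for 180 s, with calcium rises flagged as agonism.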
DRD3 agonist: D3 dopamine receptor (human) agonism; P35462; D3R DiscoveRx beta-arrestin cells, luminescence, 90 min; max activation, %; actives 0.58% (n = 410,000); AID 652048; in the data active means max activation above about 30%; further: 0% is about no effect
Target sequence (P35462 whole entry, looked up): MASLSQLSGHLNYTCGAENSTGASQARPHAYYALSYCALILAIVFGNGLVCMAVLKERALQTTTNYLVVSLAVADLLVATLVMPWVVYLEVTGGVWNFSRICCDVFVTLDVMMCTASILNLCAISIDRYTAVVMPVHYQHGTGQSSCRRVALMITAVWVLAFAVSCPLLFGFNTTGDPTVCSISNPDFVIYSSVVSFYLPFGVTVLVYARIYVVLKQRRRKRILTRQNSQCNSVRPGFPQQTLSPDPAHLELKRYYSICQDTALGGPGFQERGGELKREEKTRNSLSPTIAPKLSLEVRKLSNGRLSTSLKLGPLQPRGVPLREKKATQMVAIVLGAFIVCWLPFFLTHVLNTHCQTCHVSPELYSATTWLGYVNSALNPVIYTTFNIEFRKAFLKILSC
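Agonist mode: compounds and dopamine controls were applied to plated cells for 90 min at 37 degrees C after an overnight attachment at 1500 cells/well. Luminescent read-out followed 30 - 60 minutes at room temperature with DiscoveRx detection reagent.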
D3 antag: antagonists of human D3 dopamine receptor; P35462; D3R cells, DiscoveRx beta-arrestin luminescence, antagonist mode; stronger effect = lower value; max response, negative = inhibition, %; actives 2.5% (n = 360,000); AID 652054; in the data active means max response below about -50%; inconclusive means no clear call, values can overlap the other calls; further: on the % scale 0 is the no-effect control and ±100 the full control effect
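Cells plated overnight at 1500 cells/well, then exposed to library compounds with dopamine controls for 90 minutes at 37 degrees C. DiscoveRx reagent added for 30–60 minutes at room temperature; luminescence read, quantitative HTS format.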
BCR signal inh: chronic active BCR signaling inhibition; ABC-DLBCL IkBa-CBG/CBR reporter, luminescence ratio, 4 h; Potency, µM (doses to about 46.1 µM), for inactives: at the top dose activity change, negative = inhibition, usual class: inhibitors; actives 0.05% (n = 340,000); AID 493014; active means well fitted inhibition curve with a large enough effect in the signal ratio, with a control signal flat, not every such curve was filed as active; inconclusive means small, poorly fitted or top-dose-only effect, or effect the other way, or a change in a side signal; the % refers to the signal ratio;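 further: potency means the concentration at half of the fitted maximal effect; plate controls were basal doxycycline-induced cells for no effect and cells given 10 µM MG132 for full effect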
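Cell line TMD8 (human ABC DLBCL), stably expressing tet-inducible CBG68-IkBa fusion and CBR; IMDM/0.5% FBS; cpd up to 46 uM; dox induction, 4 h, 37C/5% CO2; dual luminescence; green/red ratio; MG132 control.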
D1 antagonist: human D1 dopamine receptor antagonism; P21728; HEK293 TREx D1 cells, calcium flux, dopamine EC80; stronger effect = lower value; activity change, negative = inhibition, % at 10 µM; actives 3.2% (n = 360,000); in the data active means activity change below about -30%; further: on the % scale 0 is the no-effect control and ±100 the full control effect
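Tetracycline-induced HEK293 T-REx cells with force-coupled D1 receptor were loaded with a no-wash calcium dye. Compound was added after a 10 s baseline and read kinetically for 180 s; EC80 dopamine was then added and calcium flux followed another 180 s.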
Numbers without * were called inactive; ? = inconclusive; / = not tested or not shown.

SMILES | D1 potentiator | D1 agonist | DRD3 agonist | D3 antag | BCR signal inh | D1 antagonist
CN(C)C(=O)c1cn(-c2ccccc2)c(=O)c2ccccc12 | 1 | 0 | -4 | ? | -28% | -22
Cc1nn(C(=O)COc2ccccc2)c(C)c1Sc1ccccc1 | -2 | 110* | -2 | / | / | -65*
COc1ccc(OCc2nnc(SCC(=O)NNC(=O)c3ccc(C)cc3)n2C)cc1 | -5 | 1 | -25 | -118* | 1% | 8
CCOC(=O)c1cnn(-c2ccc(NS(=O)(=O)c3ccc(Cl)cc3)cc2)c1C(F)(F)F | -5 | 6 | -6 | -23 | ? | -62*
Fc1ccc(NCc2nnc(SCc3ccccc3)o2)cc1 | -2 | 0 | -2 | -17 | 27% | 3
Cc1csc(NC(=O)CCNS(=O)(=O)c2ccc3c(c2)c(=O)n(C)c(=O)n3C)n1 | 4 | -1 | 24 | -93* | 1% | 9
O=C(Nn1cnc2ccccc2c1=O)C1CCCCC1 | 1 | 3 | -6 | 9 | 4% | -30*
CCCCSc1nc2sc3c(c2c(=O)n1-c1ccccc1)CCN(C)C3 | 9 | 2 | -4 | -2 | 2% | 12
CCc1nc2ccc(C(=O)N(CC)CCN(C)C)cn2c1N(C)Cc1cccs1 | / | / | -15 | -18 | / | /
Cc1cc(C)c2c(c1)/C(=N/NS(=O)(=O)c1ccccc1)CCC2 | 7 | 6 | -1 | 21 | -4% | -97*
CCN1CCc2c(sc(NC(=O)c3ccc(S(=O)(=O)N(C)c4ccccc4)cc3)c2C(=O)NC)C1 | 7 | 175* | -7 | 18 | 0% | 5
CC(=O)Oc1ccc(-c2cccc(C(=O)OCC(=O)N(C)c3ccccc3)c2)cc1 | -4 | 5 | -3 | 3 | ? | -84*
CCOc1ccc(NC(=O)CSC(N)=O)cc1 | 0 | 1 | -5 | -72* | -1% | 7
CCOc1ccc(CNC(=O)CN2N=C(c3ccccc3)CCC2=O)cc1OC | -1 | -3 | 50* | / | -11% | 14
O=C(NC1CCCCCCC1)c1ccco1 | -5 | 3 | -7 | 17 | ? | -31*
N#Cc1ccc(NC(=O)COCc2cc(-c3ccc4c(c3)OCO4)on2)cc1 | -2 | 5 | 9 | / | / | -40*
C#CCN(C[C@@H]1[C@@H](OC(=O)NCC2CCCCC2)[C@@H](OC(=O)NCC2CCCCC2)Cn2c(=O)ccc(=O)n21)S(=O)(=O)c1ccc(C)cc1 | / | / | -7 | -81* | / | /
Cc1ccccc1OCC(=O)Nc1ccc(OCc2cc(=O)n3ccccc3n2)cc1 | -2 | 0 | -20 | / | / | -10
CCn1c(=O)c2sccc2n2c(CCCC(=O)N3CCN(c4cc(C)ccc4C)CC3)nnc12 | -5 | 1 | 1 | / | / | 0
Cc1cc2nc3c(=O)[nH]c(=O)nc-3n(C[C@H](O)[C@H](O)[C@H](O)COP(=O)(O)OP(=O)(O)OC[C@H]3O[C@@H](n4cnc5c(N)ncnc54)[C@H](O)[C@@H]3O)c2cc1C | / | / | -9 | / | / | /
CCOc1ccccc1N(CC)C(=O)c1noc2c1COc1ccc(C)cc1-2 | 1 | -1 | 3 | / | / | 10
CC(C)(C)C(=O)NC(NC(=O)C(C)(C)C)c1ccc([N+](=O)[O-])cc1 | -2 | 0 | 7 | 6 | 3% | -32*
CCN(CC)c1c(C)nc2ccc(C(=O)Nc3cc(-c4ccccc4)ccc3OC)cn12 | / | / | -5 | 44 | / | /
O=C(Nc1ccc(Cl)cc1)c1cnn2c1NC(c1ccccc1)=CC2c1ccccc1 (stereo unspecified) | -4 | 5 | 2 | / | / | -11
COc1ccc(N/N=C(/N=Nc2nc(C)cc(=O)[nH]2)c2ccccc2)cc1 | -2 | 0 | -6 | -57* | ? | -3
SMILES | D1 potentiator | D1 agonist | DRD3 agonist | D3 antag | BCR signal inh | D1 antagonist
Clc1ccc(OCCCCSc2ncccn2)cc1 | -2 | 1 | -4 | -8 | ? | -11
COc1ccc(NC(=O)C(C)n2nnc3sc(-c4ccccc4)cc3c2=O)cc1Cl (stereo unspecified) | -2 | -2 | 4 | / | / | -11
Cc1cccc(CNC(=O)CCCN2C(=O)CCn3nc(-c4cccn4C)cc32)c1 | 0 | 0 | 1 | / | / | -2
O=C(N/N=C/c1cc([N+](=O)[O-])ccc1O)C1CCCCC1 | -2 | 3 | -11 | -88* | 5% | -2
Cc1noc(C)c1S(=O)(=O)N1CCN(c2ccccc2)CC1 | / | 0 | 3 | -20 | -10% | -63*
O=C(c1cccc(OC2CCN(Cc3cc(F)cc(F)c3)CC2)c1)N1CCCC1 | 0 | 2 | -3 | -4 | -4% | -11
CCC1Oc2ccc(C)cc2N(CC(=O)NCCCN2CCN(Cc3ccccc3)CC2)C1=O (stereo unspecified) | -1 | 4 | -30 | -75* | 8% | -1
COc1ccccc1N1CCN(C(=O)CN2C(=O)C3CCCCC3C2=O)CC1 (stereo unspecified) | 0 | 1 | 0 | -16 | -1% | -5
COc1ccccc1Nc1nc(NCCO)c2ccccc2n1 | -5 | 1 | / | / | 4% | 0
Cc1cc(C)cc(OCC(=O)Nc2nc3c(s2)CC(C(C)(C)C)CC3)c1 (stereo unspecified) | -1 | 8 | -10 | / | / | -75*
O=c1[nH][nH]cc1C=Nc1ccc(Cl)cc1 | -4 | 0 | 6 | 18 | 1% | 0
CCOC(=O)C1=NN(C(=O)c2ccc(C)cc2)C(O)(c2ccc(Cl)cc2)C1 (stereo unspecified) | 3 | 158* | -9 | -57* | -29% | -28
COc1ccc(C(=O)N2CCN(C(=O)C3COc4ccccc4O3)CC2)cc1OC (stereo unspecified) | 0 | 2 | 0 | -11 | -1% | 7
Cc1oc(-c2cccc(Cl)c2)nc1CN1CCC(C(=O)NCCCN2CCN(c3ccc(F)cc3)CC2)CC1 | -4 | 16 | -13 | / | / | -15
CCCn1c(=O)[nH]c2ccccc21 | 6 | 1 | 4 | 17 | 11% | 3
CCCCCCn1c(=O)[nH]c2nc3cc(N)ccc3nc2c1=O | 16 | 451* | 7 | 9 | ? | -14
COc1ccc(C)cc1NC(=O)CCS(=O)(=O)c1ccc2c(c1)CC(=O)N2C | -1 | 2 | 6 | / | / | -32*

Screening results deposited in PubChem BioAssay by National Center for Advancing Translational Sciences (NCATS).
